# The whole screen tested about 5,500 compounds, of which about 2,000 (36%) were called active. Not shown: some 18% with an inconclusive outcome. The list shows a part of the results. Values without a mark were called inactive. Cut-off read from the data, not from the text of the source: active = normalized growth mostly below about 0.91 (no sharp cut-off); inconclusive = no clear call, values can overlap the other calls; inactive = mostly above about 0.92.
# Experiment: chemical genetic growth profiling, strain panel (AID 1159580);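 note: tested at 20 µM; growth read once vehicle control cultures reached saturation at 30 °C; 1 = growth at the plate median or of vehicle wells; lower values mean less growth of the strain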
# Settings: S. cerevisiae deletion strains, growth OD
# [1] = locus YAL040C, strain CLN3, active compounds read low
# [2] = locus YCL061C, strain MRC1 (second series), active compounds read low
# [3] = locus YDR363W, strain ESC2, active compounds read low
# [4] = locus YER002W, strain NOP16, active compounds read low
# [5] = locus YGR078C, strain PAC10, active compounds read low
# [6] = locus YGR229C, strain SMI1, active compounds read low
# [7] = locus YNL175C, strain NOP13, active compounds read low
# [8] = locus YNL197C, strain WHI3, active compounds read low
# [9] = locus YNL224C, strain SQS1, active compounds read low
# [10] = locus YNL322C, strain KRE1, active compounds read low
# [11] = locus YOR083W, strain WHI5 (second series), active compounds read low
# [12] = locus YHR030C, strain SLT2, active compounds read low
# [13] = locus YDR150W, strain NUM1, active compounds read low
# [14] = locus YJR075W, strain HOC1, active compounds read low
# [15] = locus YMR263W, strain SAP30, active compounds read low
# [16] = locus YMR307W, strain GAS1, active compounds read low
# [17] = locus YPL241C, strain CIN2, active compounds read low
smiles,measurement,setting,value
CC(/C=C/c1cccc(Oc2ccc(F)cc2)c1)N(O)C(N)=O (stereo unspecified),normalized growth,[1],0.991
same,normalized growth,[2],0.994
same,normalized growth,[3],0.987
same,normalized growth,[4],1.01
same,normalized growth,[5],1.01
same,normalized growth,[6],1
same,normalized growth,[7],1
same,normalized growth,[8],0.971
same,normalized growth,[9],0.984
same,normalized growth,[10],1.01
same,normalized growth,[11],0.966
OCCOCCN1CCN(C2=Nc3ccccc3Sc3ccccc32)CC1,normalized growth,"locus YAL021C, strain ccr4, active compounds read low",1.01
same,normalized growth,"locus YAL026C, strain drs2, active compounds read low",1
same,normalized growth,"locus YAL030W, strain snc1, active compounds read low",0.992
same,normalized growth,"locus YBL061C, strain skt5, active compounds read low",1.02
same,normalized growth,"locus YBR009C, strain hhf1, active compounds read low",1.02
same,normalized growth,"locus YBR023C, strain chs3, active compounds read low",1.01
same,normalized growth,"locus YBR171W, strain sec66, active compounds read low",1
same,normalized growth,"locus YBR231C, strain swc5, active compounds read low",1.01
same,normalized growth,"locus YBR279W, strain paf1, active compounds read low",1.01
same,normalized growth,"locus YCL011C, strain gbp2, active compounds read low",0.993
same,normalized growth,"locus YCL016C, strain dcc1, active compounds read low",0.997
same,normalized growth,"locus YCL069W, strain vba3, active compounds read low",1.01
same,normalized growth,"locus YCR088W, strain abp1, active compounds read low",1
same,normalized growth,"locus YDL005C, strain med2, active compounds read low",1
same,normalized growth,"locus YDL040C, strain nat1, active compounds read low",1
same,normalized growth,"locus YDR001C, strain nth1, active compounds read low",1.01
same,normalized growth,"locus YDR069C, strain doa4, active compounds read low",0.998
same,normalized growth,"locus YDR137W, strain rgp1, active compounds read low",1
same,normalized growth,"locus YDR159W, strain sac3, active compounds read low",1
same,normalized growth,"locus YDR195W, strain ref2",0.977
same,normalized growth,"locus YDR297W, strain sur2, active compounds read low",0.993
same,normalized growth,"locus YDR334W, strain swr1, active compounds read low",1.01
same,normalized growth,"locus YDR335W, strain msn5, active compounds read low",1.01
same,normalized growth,"locus YDR392W, strain spt3, active compounds read low",1.02
same,normalized growth,"locus YEL003W, strain gim4, active compounds read low",1
same,normalized growth,"locus YEL037C, strain rad23, active compounds read low",1.01
same,normalized growth,"locus YEL061C, strain CIN8 (second series), active compounds read low",1
same,normalized growth,"locus YER015W, strain faa2, active compounds read low",1.01
same,normalized growth,"locus YER016W, strain bim1, active compounds read low",1.01
same,normalized growth,"locus YER111C, strain swi4, active compounds read low",1.01
same,normalized growth,"locus YER155C, strain BEM2 (second series), active compounds read low",0.993
same,normalized growth,"locus YFR010W, strain ubp6, active compounds read low",1.01
same,normalized growth,"locus YGL167C, strain pmr1, active compounds read low",1
same,normalized growth,"locus YGL173C, strain kem1, active compounds read low",1
same,normalized growth,"locus YGL227W, strain vid30, active compounds read low",0.989
same,normalized growth,"locus YGL240W, strain doc1, active compounds read low",0.992
same,normalized growth,"locus YGL253W, strain hxk2, active compounds read low",1.02
same,normalized growth,"locus YHR013C, strain ard1, active compounds read low",0.982
same,normalized growth,"locus YHR027C, strain rpn1, active compounds read low",1
same,normalized growth,[12],0.991
same,normalized growth,"locus YHR079C, strain IRE1, active compounds read low",0.994
same,normalized growth,"locus YHR142W, strain chs7, active compounds read low",1.02
same,normalized growth,"locus YJL092W, strain hpr5, active compounds read low",1.02
same,normalized growth,"locus YJL095W, strain BCK1 (second series), active compounds read low",1
same,normalized growth,"locus YJL095W, strain BCK1, active compounds read low",0.999
same,normalized growth,"locus YJL115W, strain asf1, active compounds read low",1
same,normalized growth,"locus YJL129C, strain trk1, active compounds read low",1.02
same,normalized growth,"locus YJL154C, strain vps35, active compounds read low",1.03
same,normalized growth,"locus YJL164C, strain tpk1, active compounds read low",1.01
same,normalized growth,"locus YJL166W, strain qcr8, active compounds read low",1.01
same,normalized growth,"locus YJL187C, strain SWE1, active compounds read low",1.01
same,normalized growth,"locus YJR066W, strain TOR1, active compounds read low",0.978
same,normalized growth,"locus YKL160W, strain elf1, active compounds read low",1
same,normalized growth,"locus YKR026C, strain gcn3, active compounds read low",1.02
same,normalized growth,"locus YKR091W, strain srl3, active compounds read low",1.01
same,normalized growth,"locus YLL001W, strain dnm1, active compounds read low",0.996
same,normalized growth,"locus YLL026W, active compounds read low",1
same,normalized growth,"locus YLL041C, strain sdh2, active compounds read low",1.02
same,normalized growth,"locus YLR027C, strain aat2, active compounds read low",1.01
same,normalized growth,"locus YLR113W, strain HOG1, active compounds read low",1
same,normalized growth,"locus YLR221C, strain rsa3, active compounds read low",1
same,normalized growth,"locus YLR258W, strain gsy2, active compounds read low",1.01
same,normalized growth,"locus YLR262C, strain YPT6 (second series), active compounds read low",1.03
same,normalized growth,"locus YLR320W, strain mms22, active compounds read low",0.981
same,normalized growth,"locus YLR342W, strain FKS1, active compounds read low",1
same,normalized growth,"locus YLR357W, strain rsc2, active compounds read low",1.01
same,normalized growth,"locus YLR370C, strain arc18, active compounds read low",1.01
same,normalized growth,"locus YLR384C, strain iki3, active compounds read low",1.01
same,normalized growth,"locus YML120C, strain ndi1, active compounds read low",1.01
same,normalized growth,"locus YMR058W, strain fet3, active compounds read low",1.01
same,normalized growth,"locus YMR125W, strain sto1, active compounds read low",1.01
same,normalized growth,"locus YMR129W, active compounds read low",1.01
same,normalized growth,"locus YMR205C, strain PFK2, active compounds read low",0.994
same,normalized growth,"locus YMR231W, strain pep5, active compounds read low",1
same,normalized growth,"locus YNL071W, strain lat1, active compounds read low",1
same,normalized growth,"locus YNL183C, strain NPR1, active compounds read low",0.975
same,normalized growth,"locus YNL209W, strain ssb2, active compounds read low",1.01
same,normalized growth,"locus YNL248C, strain rpa49, active compounds read low",0.977
same,normalized growth,"locus YNL322C, strain KRE1 (second series), active compounds read low",1
same,normalized growth,"locus YNR049C, strain mso1, active compounds read low",1.01
same,normalized growth,"locus YOR001W, strain rrp6, active compounds read low",0.995
same,normalized growth,"locus YOR070C, strain gyp1, active compounds read low",0.995
same,normalized growth,"locus YOR080W, strain dia2, active compounds read low",1
same,normalized growth,"locus YOR083W, strain WHI5, active compounds read low",0.991
same,normalized growth,"locus YOR106W, strain vam3, active compounds read low",0.997
same,normalized growth,"locus YOR231W, strain MKK1, active compounds read low",0.981
same,normalized growth,"locus YOR265W, strain rbl2, active compounds read low",1
same,normalized growth,"locus YOR270C, strain vph1, active compounds read low",1
same,normalized growth,"locus YOR290C, strain snf2, active compounds read low",1
same,normalized growth,"locus YPL051W, strain arl3, active compounds read low",1.02
same,normalized growth,"locus YPL078C, strain atp4, active compounds read low",1.01
same,normalized growth,"locus YPL106C, strain sse1, active compounds read low",1.03
same,normalized growth,"locus YPL240C, strain hsp82, active compounds read low",1
same,normalized growth,"locus YPL256C, strain CLN2, active compounds read low",0.989
N=C1Sc2ccccc2C2=NCCCN12,normalized growth,[1],1.02
same,normalized growth,[2],1.01
same,normalized growth,[13],1.04
same,normalized growth,[3],1.01
same,normalized growth,[4],1.04
same,normalized growth,[5],1.02
same,normalized growth,[14],0.945
same,normalized growth,[15],1.01
same,normalized growth,[16],0.872 (active)
same,normalized growth,[7],1.04
same,normalized growth,[8],1.02
same,normalized growth,[9],1.02
same,normalized growth,[10],1.01
same,normalized growth,[11],0.988
same,normalized growth,[17],1.02
Clc1ccc(C2=CSC3=NCCCN23)cc1,normalized growth,"locus YAL013W, strain DEP1, active compounds read low",0.997
same,normalized growth,"locus YBR229C, strain ROT2, active compounds read low",1.02
same,normalized growth,"locus YDL101C, strain DUN1, active compounds read low",0.993
same,normalized growth,[13],0.959
same,normalized growth,"locus YEL061C, strain CIN8, active compounds read low",1
same,normalized growth,[5],0.992
same,normalized growth,[6],1.01
same,normalized growth,[12],0.986
same,normalized growth,"locus YHR087W, strain rtc3, active compounds read low",0.994
same,normalized growth,"locus YJR043C, strain POL32, active compounds read low",0.999
same,normalized growth,[14],0.989
same,normalized growth,"locus YLR039C, strain RIC1, active compounds read low",0.989
same,normalized growth,"locus YLR058C, strain SHM2 (second series), active compounds read low",1.01
same,normalized growth,"locus YLR085C, strain ARP6, active compounds read low",1.03
same,normalized growth,"locus YLR262C, strain YPT6, active compounds read low",0.998
same,normalized growth,"locus YML094W, strain GIM5, active compounds read low",0.993
same,normalized growth,"locus YMR219W, strain ESC1, active compounds read low",1.01
same,normalized growth,[15],0.986
same,normalized growth,[16],0.982
same,normalized growth,"locus YNL153C, strain GIM3, active compounds read low",0.995
same,normalized growth,"locus YNL298W, strain CLA4 (second series), active compounds read low",1.04
same,normalized growth,[10],0.999
same,normalized growth,"locus YNR030W, strain Alg12, active compounds read low",1.01
same,normalized growth,"locus YPL055C, strain LGE1, active compounds read low",1.03
same,normalized growth,[17],1
same,normalized growth,"locus YPR135W, strain CTF4, active compounds read low",1.02
